Measured values published in the supplement of paper PMC4709259.
Where a name gives a salt, the structure may show the parent alone. ± gives the standard deviation.

These compounds were tested on Jurkat (assay: cell count relative to DMSO control (fraction of control); higher = more cells (less growth inhibition)). Details: 48 h.
OCCOCCN1CCN(C2=Nc3ccccc3Sc3ccccc32)CC1 [Quetiapine Fumarate] (concentration: 25 µM) gave a cell count of 0.534 ± 0.17.
COc1ccc2c(c1)c(CC(=O)O)c(C)n2C(=O)c1ccc(Cl)cc1 [Indomethacin] (concentration: 25 µM) was tested, and the cell count was 0.482 ± 0.087.
For CC(=O)OCC(=O)[C@@]1(O)CC[C@H]2[C@@H]3CCC4=CC(=O)CC[C@]4(C)[C@@]3(F)[C@@H](O)C[C@@]21C [Fludrocortisone Acetate] (concentration: 25 µM), the cell count was 0.63 ± 0.033.
Nc1nnc(-c2cccc(Cl)c2Cl)c(N)n1 [Lamotrigine] (concentration: 25 µM) was tested, and the cell count was 0.734 ± 0.16.
CN1CCN(CCCN2c3ccccc3Sc3ccc(C(F)(F)F)cc32)CC1 [Trifluoperazine·HCl] (concentration: 2.5 µM) showed a cell count of 0.776 ± 0.13.
Work on CN(Cc1cnc2nc(N)nc(N)c2n1)c1ccc(C(=O)N[C@@H](CCC(=O)O)C(=O)O)cc1 [Methotrexate] (concentration: 25 nM) yielded a cell count of 0.499 ± 0.093.
In the case of C[C@H](N)[C@H](O)c1cccc(O)c1 [Metaraminol Bitartrate] (concentration: 25 µM), the cell count is reported as 0.774 ± 0.12.
With COc1ccccc1OCC(O)COC(N)=O (stereo unspecified) [Methocarbamol] (concentration: 25 µM) the cell count was 0.715 ± 0.14.
CC(C)/N=c1\cc2n(-c3ccc(Cl)cc3)c3ccccc3nc-2cc1Nc1ccc(Cl)cc1 [Clofazimine] (concentration: 2.5 µM) gave a cell count of 0.695 ± 0.066.
For Cc1nnc(C(=O)NC(C)(C)c2nc(C(=O)NCc3ccc(F)cc3)c(O)c(=O)n2C)o1 [Raltegravir] (concentration: 25 µM), the cell count was 0.569 ± 0.11.
Work on CN(CCOc1ccc(CC2SC(=O)NC2=O)cc1)c1ccccn1 (stereo unspecified) [Rosiglitazone] (concentration: 25 µM) yielded a cell count of 0.718 ± 0.069.
With Cn1c(=O)c2[nH]cnc2n(C)c1=O [Aminophylline] (concentration: 25 µM) the cell count was 0.984 ± 0.066.
Compound Cc1ccc(C(=O)c2cc(O)c(O)c([N+](=O)[O-])c2)cc1 [Tolcapone] (concentration: 25 µM) has a cell count of 0.864 ± 0.15.
For CC/C(=C(\c1ccccc1)c1ccc(OCCN(C)C)cc1)c1ccccc1 [Tamoxifen Citrate] (concentration: 25 µM), the cell count was 0.314 ± 0.11.
C[C@@H]1NC(=O)[C@@H](N)CNC(=O)[C@H](C2CCNC(=N)N2)NC(=O)/C(=C/NC(N)=O)NC(=O)[C@H](CNC(=O)CC(N)CCCN)NC1=O.N=C1NCC[C@H]([C@@H]2NC(=O)/C(=C/NC(N)=O)NC(=O)[C@H](CNC(=O)C[C@@H](N)CCCN)NC(=O)[C@H](CO)NC(=O)[C@@H](N)CNC2=O)N1 [Capreomycin Sulfate] (concentration: 25 µM) showed a cell count of 0.544 ± 0.14.
For CO[C@H]1C[C@@H]2CC[C@@H](C)[C@@](O)(O2)C(=O)C(=O)N2CCCC[C@H]2C(=O)O[C@H]([C@H](C)C[C@@H]2CC[C@@H](OCCO)[C@H](OC)C2)CC(=O)[C@H](C)/C=C(\C)[C@@H](O)[C@@H](OC)C(=O)[C@H](C)C[C@H](C)/C=C/C=C/C=C/1C [Everolimus] (concentration: 2.5 µM), the cell count was 0.552 ± 0.072.
Compound CC(CN(C)C)CN1c2ccccc2CCc2ccccc21 (stereo unspecified) [Trimipramine Maleate] (concentration: 25 µM) has a cell count of 0.834 ± 0.056.
For C[C@@H](O[C@H]1OCCN(Cc2n[nH]c(=O)[nH]2)[C@H]1c1ccc(F)cc1)c1cc(C(F)(F)F)cc(C(F)(F)F)c1 [Aprepitant] (concentration: 2.5 µM), the cell count was 0.651 ± 0.024.
With CO[C@H]1/C=C/O[C@@]2(C)Oc3c(C)c(O)c4c(O)c(c(/C=N/N5CCN(C6CCCC6)CC5)c(O)c4c3C2=O)NC(=O)/C(C)=C\C=C\[C@H](C)[C@H](O)[C@@H](C)[C@@H](O)[C@@H](C)[C@H](OC(C)=O)[C@@H]1C [Rifapentine] (concentration: 25 µM) the cell count was 0.275 ± 0.088.
With O=c1n(CCCN2CCN(c3cccc(Cl)c3)CC2)nc2ccccn12 [Trazodone·HCl] (concentration: 25 µM) the cell count was 0.878 ± 0.048.
In the case of CO[C@H]1C[C@@H]2CC[C@@H](C)[C@@](O)(O2)C(=O)C(=O)N2CCCC[C@H]2C(=O)O[C@H]([C@H](C)C[C@@H]2CC[C@@H](O)[C@H](OC)C2)CC(=O)[C@H](C)/C=C(\C)[C@@H](O)[C@@H](OC)C(=O)[C@H](C)C[C@H](C)/C=C/C=C/C=C/1C [Sirolimus (Rapamycin)] (concentration: 2.5 µM), the cell count is reported as 0.626 ± 0.074.
